Measurements from PubChem BioAssay.
Calls of active or inactive are those of the source. Unless noted, how the calls were made is not given here.

Assays:
[1] = resazurin metabolic signal in HepG2 cells – cell-based, resazurin fluorescence, 24 h, PK04 Diversity Set, profiling panel (AID 1172); settings: HepG2 viability, higher = more signal
[2] = budding yeast growth changes without added modifier – OD600, strain BY4716, 24 h, basal condition, primary screen (AID 1173); settings: S. cerevisiae BY4716 growth, OD600, 24 h; higher = more signal, called active from +8 up or from −8 down
[3] = viability profiling in MM1S myeloma cells – cell-based, resazurin fluorescence, basal, 24 h, PK04 Diversity Set, profiling panel (AID 1174); settings: higher = more signal, called active from +8 up or from −8 down;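 further: MM1S multiple myeloma cell line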
[4] = target: Dihydroorotate dehydrogenase (quinone), mitochondrial (Plasmodium falciparum (isolate 3D7)) (UniProt Q08210); assay: inhibition of P. falciparum DHODH – biochemical, C-terminal His tag, absorbance 600 nm, primary screen (AID 1175); settings: PfDHODH enzyme, DCIP absorbance 600 nm; higher = more signal, called active from +8 up or from −8 down;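 further: recombinant parasite enzyme with a five histidine tag at its C terminus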
Sequence of Dihydroorotate dehydrogenase (quinone), mitochondrial (Plasmodium falciparum (isolate 3D7)) (Q08210 whole entry, looked up): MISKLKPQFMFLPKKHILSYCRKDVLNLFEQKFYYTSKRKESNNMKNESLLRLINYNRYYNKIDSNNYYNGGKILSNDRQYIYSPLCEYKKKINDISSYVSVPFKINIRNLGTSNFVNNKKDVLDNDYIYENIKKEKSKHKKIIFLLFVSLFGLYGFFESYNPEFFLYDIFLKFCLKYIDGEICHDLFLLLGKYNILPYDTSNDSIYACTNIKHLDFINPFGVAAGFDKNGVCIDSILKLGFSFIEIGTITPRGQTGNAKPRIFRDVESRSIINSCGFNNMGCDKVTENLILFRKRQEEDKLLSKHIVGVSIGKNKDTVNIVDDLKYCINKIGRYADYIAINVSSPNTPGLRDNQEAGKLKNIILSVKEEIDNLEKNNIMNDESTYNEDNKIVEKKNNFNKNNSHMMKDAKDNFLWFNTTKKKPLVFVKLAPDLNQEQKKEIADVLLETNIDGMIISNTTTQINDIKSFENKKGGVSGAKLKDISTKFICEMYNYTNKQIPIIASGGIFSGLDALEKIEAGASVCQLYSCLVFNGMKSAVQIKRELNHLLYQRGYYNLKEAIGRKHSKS

[5] = inhibition of PAO1 biofilm formation – strain PAO1, LB-PBS medium, absorbance 600 nm, primary screen (AID 1176); settings: P. aeruginosa PAO1 growth/biofilm, A600, 12 h; higher = more signal
[6] = growth modulation of vineyard yeast isolate – strain RM11-1a, OD600, basal, 24 h, primary screen (AID 1177);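 further: cultures grown under basal conditions with no added stressor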; settings: S. cerevisiae RM11-1a growth, OD600, 24 h; higher = more signal, called active from +8 up or from −8 down
[7] = growth of efflux-deficient E. coli DRC39 – strain DRC39, OD650, 24 h, E. coli filamentation inducers, primary screen (AID 1178);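 further: growth measured as culture turbidity by optical density at 650 nm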; settings: E. coli DRC39 acrAB, higher = more signal, called active from +8 up or from −8 down
[8] = growth of efflux-deficient E. coli DRC39 – strain DRC39, OD650, 48 h, E. coli filamentation inducers, primary screen (AID 1179);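 further: screen aims at cell division blockers that make cells filament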; settings: E. coli DRC39 delta-acrAB growth, higher = more signal, called active from +8 up or from −8 down
[9] = viability profiling in RPMI8226 myeloma cells – cell-based, resazurin fluorescence, basal, 24 h, PK04 Diversity Set, profiling panel (AID 1180); settings: higher = more signal;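 further: RPMI8826 multiple myeloma cell line at 5000 cells per well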
[10] = target: E3 ubiquitin-protein ligase XIAP (Homo sapiens) (UniProt P98170); assay: small molecules binding XIAP protein – biophysical, small-molecule microarray, fluorescence 635 nm, primary screen (AID 1181); settings: higher = more signal;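 further: score merges 667 nm emission and signal to noise over triplicate slides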
Sequence of E3 ubiquitin-protein ligase XIAP (Homo sapiens) (P98170 whole entry, looked up, the tested form may be a part): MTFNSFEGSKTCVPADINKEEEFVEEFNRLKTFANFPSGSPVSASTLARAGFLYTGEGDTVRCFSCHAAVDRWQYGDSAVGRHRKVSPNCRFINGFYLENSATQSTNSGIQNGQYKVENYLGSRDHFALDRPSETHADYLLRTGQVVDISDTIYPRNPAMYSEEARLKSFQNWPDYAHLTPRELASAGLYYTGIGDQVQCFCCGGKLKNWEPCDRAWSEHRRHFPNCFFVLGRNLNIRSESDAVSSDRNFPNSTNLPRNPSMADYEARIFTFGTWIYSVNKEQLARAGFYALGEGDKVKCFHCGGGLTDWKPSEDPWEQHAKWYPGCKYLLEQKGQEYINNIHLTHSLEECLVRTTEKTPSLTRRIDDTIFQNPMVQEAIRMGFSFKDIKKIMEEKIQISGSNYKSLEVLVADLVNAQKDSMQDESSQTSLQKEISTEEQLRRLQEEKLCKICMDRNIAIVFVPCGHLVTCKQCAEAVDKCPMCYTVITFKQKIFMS

[11] = test system: XIP peptide (Xip251-270) binding; assay: XIP fragment 251-270 binding compounds – biochemical, small-molecule microarray, fluorescence 635/667 nm, 0.1 µg/mL protein, primary screen (AID 1182); settings: fluorescent protein binding, 635 nm, higher = more signal, called active from +8 up or from −8 down
[12] = test system: XIP peptide (Xip251-270); assay: compounds binding XIP fragment 251-270 – biochemical, small-molecule microarray, fluorescence 635/667 nm, 0.5 µg/mL protein, primary screen (AID 1183); settings: fluorescence 635 nm, higher = more signal
[13] = blood-stage malaria parasite viability loss – strain 3D7, DAPI fluorescence, 100 nL, primary screen (AID 1184);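 further: parasites grown inside human red blood cells in medium with human serum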; settings: P. falciparum 3D7 growth, 3 d, higher = more signal
[14] = target: Homeobox protein Hox-A13 (Mus musculus) (UniProt Q62424); assay: disruptors of Hoxa13 oligonucleotide interaction – biochemical, fluorescence polarization, labeled oligonucleotide, primary screen (AID 1185); settings: Hoxa13:DNA binding, 15 min, higher = more signal, called active from +8 up or from −8 down
Sequence of Homeobox protein Hox-A13 (Mus musculus) (Q62424 whole entry, looked up): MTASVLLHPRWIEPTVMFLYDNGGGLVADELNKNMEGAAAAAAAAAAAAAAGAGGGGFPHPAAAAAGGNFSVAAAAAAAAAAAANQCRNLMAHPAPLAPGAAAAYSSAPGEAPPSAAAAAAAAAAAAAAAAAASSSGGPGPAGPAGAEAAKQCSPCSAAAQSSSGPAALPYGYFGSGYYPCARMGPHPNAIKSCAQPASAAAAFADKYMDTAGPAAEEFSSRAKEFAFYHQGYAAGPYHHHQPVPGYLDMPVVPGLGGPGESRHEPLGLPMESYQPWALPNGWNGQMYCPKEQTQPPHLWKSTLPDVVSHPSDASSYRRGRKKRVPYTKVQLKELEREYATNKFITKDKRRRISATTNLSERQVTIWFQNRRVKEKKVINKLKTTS

[15] = blockers of DNA damage checkpoint Chk1 activation – imaging, HeLa, hydroxyurea, phospho-Chk1 antibody, percent positive cells, primary screen (AID 1186); settings: hydroxyurea-induced phospho-Chk1 immunofluorescence imaging, higher = more signal
[16] = blockers of DNA damage checkpoint Chk1 activation – imaging, HeLa, hydroxyurea, phospho-Chk1 nuclear intensity, primary screen (AID 1187); settings: hydroxyurea-induced phospho-Chk1 immunofluorescence imaging, higher = more signal

SMILES | z-score [1] | z-score [2] | z-score [3] | composite z-score [4] | z-score [5] | z-score [6] | z-score [7] | z-score [8] | z-score [9] | composite z-score [10] | composite z-score [11] | composite z-score [12] | z-score [13] | z-score [14] | z-score [15] | z-score [16]
C=CC[C@]1(C(=O)N(C)C)N=C(c2ccc(OCCCO)cc2)O[C@H]1c1ccccc1 | 0.549 | -2.54 (inactive) | 0.911 (inactive) | -0.588 (inactive) | -0.484 (inactive) | -0.689 (inactive) | 1.23 (inactive) | 0.771 (inactive) | 0.586 | 0.133 | 0.39 (inactive) | 0.643 | -2.08 | -4.25 (inactive) | -0.271 (inactive) | 0.109 (inactive)
CC(C)CNC(=O)[C@@]1(c2ccc([N+](=O)[O-])cc2)CC(=O)N(C(C)C)[C@@H]1c1ccc(CO)cc1 | -0.0273 | -0.78 (inactive) | 1.23 (inactive) | 1.14 (inactive) | -0.301 (inactive) | -0.738 (inactive) | 0.474 (inactive) | 1.53 (inactive) | 1.37 | -0.13 | -0.299 (inactive) | 0.131 | -0.253 | -1.21 (inactive) | -0.19 (inactive) | -0.0822 (inactive)
COC(=O)[C@@]1(Cc2ccc(F)cc2)[C@H]2c3cc(C(=O)N4CCCC4)n(Cc4ccccc4)c3C[C@H]2CN1C(=O)c1ccccc1 | 0.155 | 1.38 (inactive) | -0.874 (inactive) | 0.335 (inactive) | -0.526 (inactive) | 0.669 (inactive) | 0.392 (inactive) | -0.406 (inactive) | -0.922 | -0.146 | 0.0584 (inactive) | 0.703 | -0.443 | -3.98 (inactive) | -0.0167 (inactive) | 0.0304 (inactive)
C=CCNC(=O)[C@@H]1[C@H]2C(=O)O[C@H](c3ccccc3)[C@H](c3ccccc3)N2[C@H](c2ccc(O)cc2)[C@@]12C(=O)Nc1ccc(C#CCCO)cc12 | 0.917 | -0.599 (inactive) | 0.343 (inactive) | -0.489 (inactive) | -0.212 (inactive) | -0.769 (inactive) | 0.883 (inactive) | -0.582 (inactive) | 1.32 | -0.377 | 3.57 (inactive) | 0.693 | -0.37 | -5.14 (inactive) | -0.154 (inactive) | -0.0542 (inactive)
CCCC=C(CCC)[C@@H](NS(=O)(=O)c1cccc2cccnc12)c1ccc(C(=O)OC)cc1 | 0.582 | 1.35 (inactive) | 0.058 (inactive) | -0.0345 (inactive) | 0.371 (inactive) | 1.04 (inactive) | 0.134 (inactive) | -0.754 (inactive) | 0.0013 | 0.67 | -0.357 (inactive) | 0.315 | -0.271 | -2.22 (inactive) | -0.767 (inactive) | -0.492 (inactive)
CCCC[C@@H](O)C1=C(COc2ccccc2)Cn2c(=O)n(-c3ccccc3)c(=O)n2[C@H]1CO | -0.196 | -4 (inactive) | 0.0088 (inactive) | -1.05 (inactive) | 0.789 (inactive) | -3.57 (inactive) | 1.36 (inactive) | 0.0244 (inactive) | 0.539 | 0.106 | 1.52 (inactive) | 0.628 | -0.471 | -6.48 (inactive) | -0.532 (inactive) | 0.347 (inactive)
COc1ccc([Si](C)(C)[C@@H]2[C@@H](CCO)O[C@]3(C(=O)N(Cc4ccccc4)c4ccc(N5CCCCC5=O)cc43)[C@H]2C)cc1 | -1.62 | 0.86 (inactive) | -3.11 (inactive) | -2.04 (inactive) | -0.565 (inactive) | 3.49 (inactive) | -0.277 (inactive) | -0.18 (inactive) | -2.29 | -0.0826 | 2.38 (inactive) | 0.565 | -2.89 | -4.29 (inactive) | -1.71 (inactive) | -1.73 (inactive)
C=CCN1C(=O)[C@@]2(O[C@@H](CCO)[C@H]([Si](C)(C)c3ccc(OC)cc3)[C@H]2C)c2cc(NC(=O)[C@H](C)O)ccc21 | -1.15 | -2.34 (inactive) | -2.15 (inactive) | -0.108 (inactive) | 1.73 (inactive) | 2.32 (inactive) | 0.895 (inactive) | 0.403 (inactive) | -2.3 | 0.555 | 0.395 (inactive) | 0.603 | -2.83 | -5.68 (inactive) | -0.455 (inactive) | 0.18 (inactive)
OCCCC1=CC(c2cccs2)N(Cc2cccc(OC(F)(F)F)c2)CC1 (centres undefined) | -0.505 | -4.17 (inactive) | -0.656 (inactive) | -1.3 (inactive) | -0.341 (inactive) | -0.54 (inactive) | 0.0886 (inactive) | -0.573 (inactive) | -0.175 | 0.282 | -0.512 (inactive) | 0.754 | -0.717 | -2.9 (inactive) | 0.439 (inactive) | 0.513 (inactive)
